An excerpt weighted towards active compounds, which were near 5% of everything screened.
Vaccinia Venus – vaccinia inhibition (Venus reporter) | Vaccinia virus Venus reporter expression, fluorescence | Potency, µM (series often up to 36.5 µM), inactives show top-dose activity change, negative = inhibition, most hits filed as inhibitors | 330,000 compounds, 0.46% hits | AID 720580; calls by dose curve; tested in A549 cells; note: potency is the fitted concentration of half-maximal effect; nearly all actives have a fitted effect of over 30% in size
VACV mCherry inh – vaccinia inhibition (mCherry reporter). Potency, µM (doses to about 36.5 µM), without a hit: at the top dose activity change, negative = inhibition, usual class: inhibitors. Vaccinia virus mCherry reporter infection, fluorescence. AID 720579. 310,000 compounds, 0.63% hits; calls by dose curve; tested in A549 cells; note: potency is the fitted concentration of half-maximal effect; nearly all actives have a fitted effect of over 35% in size
LmPK inhibitor – LmPK (Leishmania mexicana) enzyme inhibition | Potency, µM (series often up to 57.5 µM), for the others: top-dose activity change, negative = inhibition, most hits filed as inhibitors | 290,000 compounds, 0.37% hits | AID 1721 | purified LmPK, Kinase-Glo ATP luminescence, 1 h | Q27686; note: potency is the fitted concentration of half-maximal effect
Target sequence (Q27686 whole entry, looked up): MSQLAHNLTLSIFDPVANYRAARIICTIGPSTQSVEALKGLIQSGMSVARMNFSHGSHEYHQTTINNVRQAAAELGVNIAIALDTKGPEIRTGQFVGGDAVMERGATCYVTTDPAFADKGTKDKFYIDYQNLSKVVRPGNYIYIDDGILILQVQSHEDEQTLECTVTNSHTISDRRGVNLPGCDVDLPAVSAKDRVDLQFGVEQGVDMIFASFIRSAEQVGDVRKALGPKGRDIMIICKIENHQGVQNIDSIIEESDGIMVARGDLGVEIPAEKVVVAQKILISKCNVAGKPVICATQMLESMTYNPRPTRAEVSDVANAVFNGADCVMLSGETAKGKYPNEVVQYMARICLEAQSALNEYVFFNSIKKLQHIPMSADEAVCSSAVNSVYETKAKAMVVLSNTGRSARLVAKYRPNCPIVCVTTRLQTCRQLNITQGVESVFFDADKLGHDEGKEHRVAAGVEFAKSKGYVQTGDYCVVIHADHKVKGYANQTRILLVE
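qHTS format; LmPK 0.1 nM; substrates PEP 0.5 mM and ADP 0.1 mM. One-hour room-temperature incubation, then coupled luciferase luminescence; 0.5 nM enzyme wells mark activation.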
HCMV antiviral – blocks human cytomegalovirus replication | HFF cells, HCMV-luciferase reporter, 72 h; hits give low values | activity change, negative = inhibition, % at 57.5 µM | 410,000 compounds, 4.5% hits; in the data active = activity change below about -60%; inconclusive = no clear call, values can overlap the other calls; inactive = above about -39%
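Compounds were evaluated in HFFs infected with an HCMV luciferase reporter virus (MOI 1 PFU/cell). Luciferase in lysates collected 72 h post infection served as the replication measure.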
Tb PYK inh – T. brucei pyruvate kinase inhibition | Q57TT1 | TbPYK enzyme, Kinase-Glo Plus ATP luminescence, 45 min | Potency, µM (titrated, usually from 76.8 µM), inactives show at the highest dose activity, negative = inhibition, hits mostly inhibitors | 410,000 compounds, 0.12% hits | AID 624173; note: potency is the fitted concentration of half-maximal effect; nearly all actives have a fitted effect of over 50% in size
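ADP (130 uM final) triggers the TbPYK reaction after compound addition; incubation is 45 min at room temperature. Kinase-Glo Plus is then added and luminescence imaged. Normalized data are fitted to concentration-effect curves.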
Numbers without * were called inactive; i = inactive; ? = inconclusive; / = no result given; + = active, no number; ! = not confirmed by another sample; [ ] = dose if it differs, or a comment. Unless noted, calls come from the whole dose curve; as a rule, active = well fitted curve in the direction sought with a large enough effect; inconclusive = small, poorly fitted or top-dose-only effect, or another doubt; inactive = no such curve, though single readings can be large; an effect the other way counts as inactive or inconclusive. % is set by controls: 0 for no effect and ±100 for the full control effect.

SMILES | Vaccinia Venus | VACV mCherry inh | LmPK inhibitor | HCMV antiviral | Tb PYK inh
COc1ccc(C(N)c2csc(NC(=O)Nc3ccccc3C(C)(C)C)n2)cc1 (stereo unspecified) | -15% | 1% | / | -32 | -1%
O=C(N=Nc1c(O)[nH]c2ccc(Br)cc12)c1cc(-c2cccs2)nc2ccccc12 | -13% | ? | 0% | -61* | 0%
C=CCn1c(SCC(=O)c2ccc(CNC(C)=O)o2)nc2ccccc2c1=O | 1.3µM* | / | 2% | -14 | 0%
COc1cc(/C=C2\SC(=O)N(Cc3ccc(F)cc3)C2=O)cc([N+](=O)[O-])c1O | 1% | -3% | -13% | -76* | -13%
Cc1nc(Nc2nc(CSc3nc4ccccc4[nH]3)cc(=O)[nH]2)nc2ccccc12 | 10µM* | 10µM* | 2% | -103* | 1%
Cc1c(/C=N/NC(=O)c2cccs2)c2ccccc2n1Cc1ccccc1Cl | 9% | i | -1% | -81* | -3%
Cc1cc(C)cc(OCC(=O)OC/C(O)=C(\C#N)c2nc3ccccc3[nH]2)c1 | -5% | 8% | -5% | -81* | -3%
O=C(COc1ccc(Br)cc1)Nc1ccc(S(=O)(=O)Nc2ccccn2)cc1 | -25% | ? | -7% | -70* | -2%
Cn1c(=O)c2sccc2n2c(CCCC(=O)Nc3ccc(Cl)cc3)nnc12 | -4% | 2% | / | -29 | -7%
CCN1CCc2c(sc(NC(=O)C3COc4ccccc4O3)c2C(N)=O)C1 (stereo unspecified) | ? | -17% | 9% | -71* | -7%
CCCCCC(O)CCc1n[nH]c(=S)n1-c1ccccc1 (stereo unspecified) | -5% | -13% | ? | -3 | 4.5µM*
Cc1cc(C)c2c(=N)c3ccccc3n(CCCCCCCCn3c4ccccc4c(=N)c4c(C)cc(C)nc43)c2n1 | 10µM* | 10µM* | / | -75* | -3%
CCOc1ccccc1NC(=O)CN(c1ccc(OC)cc1)S(=O)(=O)c1c(C)noc1C | / | / | 11% | -39 | 5%
Cc1cc(-c2ccccc2)c2c(n1)sc1c(O)cc(=O)[nH]c12 | / | / | ? | 0 | 10%
Cc1c(NC(=O)c2cc(-c3ccccc3)nc3ccccc23)c(=O)n(-c2ccccc2)n1C | -19% | -6% | / | -15 | 2%
COC(=O)c1cc(NC(=O)c2cc(-c3ccc(OC)cc3)oc2C(F)(F)F)ccc1N1CCOCC1 | / | / | 5% | -25 | -5%
COC(=O)c1nn(-c2ccccc2)c2nnc(Cc3ccc(C)cc3)c(=O)n12 | -9% | -10% | -1% | -108* | 6%
O=[N+]([O-])c1cccc(/C=N/Nc2ccccn2)c1 | / | / | -2% | ? | -8%
Cc1ccc(-c2c3c(=O)n(C)c(=O)n(C)c3cn2-c2cc(C)ccc2O)cc1 | -14% | -11% | / | -15 | 2%
COCCO[C@H]1CCC2C3CC=C4C[C@@H](O)CC[C@]4(C)C3CC[C@@]21C (stereo partly specified) | -12% | -7% | / | ? | 7%
O=C(CCN1C(=O)/C(=C/c2ccccc2)SC1=S)Nc1cccnc1 | 0% | -11% | -1% | -24 | -6%
CCOC(=O)c1nn(-c2ccc(C)cc2)c(C)c1C(C)=O | -18% | -26% | 5% | 51 | 2%
Cc1ccc(C(C)NC(=O)/C(C#N)=C\c2c(C)[nH]c3ccccc23)cc1 (stereo unspecified) | / | / | 6% | -61* | -2%
O=c1cnn(-c2ccc(Cl)cc2Cl)c(-c2ccccc2)c1 | -9% | -18% | 3% | 78 | 0%
CN(CC(=O)Nc1cc(Cl)ccc1Cl)C1CCS(=O)(=O)C1 (stereo unspecified) | / | / | / | 11 | -14%
SMILES | Vaccinia Venus | VACV mCherry inh | LmPK inhibitor | HCMV antiviral | Tb PYK inh
CCN(C(=O)C(C)N1C(=O)/C(=C/c2cccs2)SC1=S)C1CCS(=O)(=O)C1 (stereo unspecified) | / | / | 5% | -63* | -19%
O=C(Nc1nccs1)C1(S(=O)(=O)c2ccc(Cl)cc2)CC1 | / | / | 1% | 14 | -2%
COc1ccc(Cn2c(C(=O)O)c(CNC3CCCCCC3)c3ccc(OC)cc32)cc1 | -6% | -19% | / | -100* | -5%
Cc1occc1C(=O)N/N=C/c1c(O)ccc2ccccc12 | ? | 1.8µM* | 1% | -101* | -9%
N#Cc1ccc(-c2csc(NNC(=O)c3ccccc3)n2)cc1 | 12% | ? | 2% | -31 | -3%
COc1cccc(-c2ccc3ncnc(NCc4cccs4)c3c2)c1 | 0% | i | / | ? | 1%
CCN1CCN(C(=O)c2cccc(OC3CCN(S(C)(=O)=O)CC3)c2)[C@@H](C)C1=O | -3% | -15% | 3% | -2 | -12%
CN1CCC(=C2c3ccccc3CC(=O)c3sccc32)CC1 | -11% | -20% | 5% | -65*! | 2%
O=C(Nc1ccc(Br)cc1)C1CCN(C(=O)c2ccc(F)cc2)CC1 | -10% | -27% | -2% | ? | -4%
Cc1ccc(-c2cn(-c3ccccc3)c3[n+]2CCCS3)cc1 | ? | / | 5% | -93* | 0%
O=C(CSc1nc2ccccc2[nH]1)Nc1ccccc1F | -12% | -15% | 7% | -100* | 0%
CCOC(=O)C1CCCN(C(=O)Cn2nc(CC)n3c(cc4occc43)c2=O)C1 (stereo unspecified) | 0% | -15% | / | -3 | -2%
O=C(O)c1ccc(S(=O)(=O)N2CCC3(CC2)CC(=O)c2ccccc2O3)cc1 | -5% | -14% | / | -22 | 0%
CCOC(=O)Nc1ccc(OC)cc1S(=O)(=O)N1CCCCC1 | -11% | / | 6% | 52 | -1%
CC1=C(c2ccc(C)c(C)c2)S(=O)(=O)N=C1N1CCC(C(=O)NCc2ccc(Cl)cc2)CC1 | -8% | -6% | / | -22 | -4%
CCN(CC)c1ccc(-n2c(C)c(C(C)=O)c(C(C)=O)c2C)cc1 | / | / | 2% | -63* | 3%
CCC(C)NC(=O)CN1C(=O)CC(C)(C)S(=O)(=O)c2ccccc21 (stereo unspecified) | 0% | -6% | 1% | 1 | -1%
COC(=O)c1c(NC(=O)CSc2ncnc3[nH]ncc23)sc2c1CCC2 | 1% | 7% | 0% | -81* | 2%
CC(C)(C)Nc1nc(Oc2ccc(=O)[nH]n2)nc(N2CCOCC2)n1 | 3% | -2% | 5% | -4 | 1%
COc1ccccc1C(=O)Nc1c(C(=O)Nc2cc(Cl)ccc2C)sc2nc(C)cc(C)c12 | 9% | -1% | / | -102* | 5%
C[C@H](NC(=O)c1nc[nH]c1C(=O)N1CCNCC1)C(=O)OC(C)(C)C | 6% | -9% | / | -65* | 0%
CCOC(=O)C1=C(C)C(c2ccc(OC)cc2)NC(=O)N1 (stereo unspecified) | / | / | 1% | -25 | 3%
COc1ccc(-c2csc(NC(=O)c3ccc(OCC(=O)N4CCOCC4)c(OC)c3)n2)cc1OC | ? | ? | 4% | -82* | 1%
CC(C)C(=O)OC/C(O)=C(\C#N)c1nc2ccccc2[nH]1 | -1% | i | 8% | -65* | -6%
CCN(C(=O)CN1CCN(c2cccc(C(F)(F)F)c2)CC1)c1c(N)n(Cc2ccccc2)c(=O)[nH]c1=O | -7% | i | 12% | -18 | 0%
